The values that follow come from PubChem BioAssay AID485358 (National Center for Advancing Translational Sciences (NCATS), 2010).

Screen size: about 340,000 compounds; about 1,800 (0.53%) were called active. This is one part of a sample in which actives are shown more often than they occur. Values without a mark were called inactive.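 How the source made its calls: active means activation over 3 SD above normal in the single-dose calcium agonist read (cut at about 30% in these data); inactive means the rest.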

Sequence of D(2) dopamine receptor (Homo sapiens) (P14416 whole entry, looked up): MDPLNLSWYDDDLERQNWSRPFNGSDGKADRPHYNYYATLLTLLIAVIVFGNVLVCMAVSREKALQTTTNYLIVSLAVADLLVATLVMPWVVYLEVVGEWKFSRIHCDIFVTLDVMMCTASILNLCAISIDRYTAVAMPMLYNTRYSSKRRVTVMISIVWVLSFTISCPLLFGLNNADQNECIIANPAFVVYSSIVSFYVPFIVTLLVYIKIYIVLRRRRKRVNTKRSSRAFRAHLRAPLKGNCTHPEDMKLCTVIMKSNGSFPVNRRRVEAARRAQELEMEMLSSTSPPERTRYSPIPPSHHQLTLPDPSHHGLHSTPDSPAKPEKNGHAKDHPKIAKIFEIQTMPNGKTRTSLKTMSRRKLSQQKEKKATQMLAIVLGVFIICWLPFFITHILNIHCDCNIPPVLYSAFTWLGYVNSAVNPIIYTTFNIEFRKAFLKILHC

The target of this assay is D(2) dopamine receptor (Homo sapiens) (UniProt P14416). The assay is described as follows: HTS Assay for Allosteric Agonists of the Human D2 Dopamine Receptor: Primary Screen for Agonists. Further: 0% is about no effect. Particulars: HEK293 T-REx D2 cells, calcium flux agonist mode; at 2 µM; active compounds read high. The procedure, abridged:
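Agonism is scored from calcium flux in a force-coupled, inducible HEK293 cell line expressing D2, read kinetically for 180 s after compound addition against dopamine controls.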
A general note: A change in cytosolic calcium serves as a functional read-out for many receptors and channels.
With `O=C(Nc1ccc(F)cc1F)N1CCCN(CCOc2ccccc2)CC1`, the activation was 41.8% (active).
Next, `CS/C(=C\C(=O)c1ccco1)Nc1ccccc1Cl`: 34.5% (active).
The result for `COc1cc(OC)c2ccc(=O)oc2c1C(CCN1CCN(c2ccccc2)CC1)c1ccc2c(c1)OCO2` (stereo not given) reads 78.4% (active).
The result for `Cc1cccc(NC(=O)CN(c2ccc(C(C)C)cc2)S(=O)(=O)c2c(C)nn(C)c2C)c1C` reads 0.387%; that for `CCNS(=O)(=O)c1ccc(NC(=O)CSc2nc(-c3ccco3)cc(C(F)(F)F)n2)cc1`, -0.45%.
Take `CCN(CC)c1ccc(NC(=O)Cn2nc3c(cc2=O)CCCC3)c(C)c1`: the activation is -1.68%.
As to `CCOC(=O)c1cccc(NC(=O)C2CCN(c3ncnc4c3nc3n4CCCCC3)CC2)c1`, the activation was -0.296%.
With `O=C(CN1CCN(S(=O)(=O)c2cc(Cl)ccc2Cl)CC1)c1ccc(O)c(O)c1`, the activation was 57.8% (active).
The result for `O=C(CCN1CCN(C/C=C/c2ccccc2)CC1)Nc1cccc(F)c1` reads 1.58%; that for `O=C(/C=C/c1cn(CC(O)CN2CCc3ccccc32)c2ccccc12)c1ccc(Br)cc1` (stereo not given), 2.61%.
The result for `O=C(NC1CCCCC1)c1ccc2c(=O)n(CC3CCCO3)c(=O)[nH]c2c1` (stereo not given) reads 31.5% (active).
Regarding `CCc1ccccc1NC(=O)Cn1c(=O)n(-c2cccc(C)c2)c(=O)c2c1c1cc(OC)ccc1n2C`, the activation is 0.643%.
The result for `Cc1ccccc1Nc1nc(N)nc(CSc2nnc3ccccn23)n1` reads 0.185%; that for `CN1C(=O)c2cccc3c(N)ccc(c23)C1=O`, 109% (active); that for `Cc1cc(=O)c2cc(C(=O)Nc3cccc(C)c3C)ccc2[nH]1`, 1.06%.
The result for `O=S(=O)(c1ccc(OCC(O)CN2CCN(c3ccccc3Cl)CC2)cc1)N1CCOCC1` (stereo not given) reads -0.884%.
Next, `COc1ccccc1NC(=O)CCN1CCN(c2ccc(Cl)cc2)CC1`: -0.695%; `CCOc1ccc(CNC(=O)c2ccc(CS(=O)c3ccccc3)o2)cc1` (stereo not given): -0.363%.
As to `O=C1N(Cc2ccccc2)c2ccc(Cl)cc2C1(O)c1c[nH]c2ccccc12` (stereo not given), the activation is 0.529%.
Next, `CCCC(=O)N1c2ccc(-c3csc(N)n3)cc2CC1C` (stereo not given): 0.868%; `COc1ccccc1CNC(=O)CCn1c(=O)c2ccccc2n(CC(=O)Nc2ccc(Br)cc2F)c1=O`: -0.617%.
`CCOc1cc(/C=C(\C#N)c2nc(-c3cccs3)c(NC(C)=O)s2)ccc1O`: the activation was 31.5% (active).
Next, `Cc1ccccc1CNC(=O)C1CCCN(S(=O)(=O)N(C)c2ccc(F)cc2)C1` (stereo not given): -0.556%; `CCn1c(=O)c(=O)n(CC)c2cc(N3CCCCC3)c(NC(=O)c3cccc(F)c3)cc21`: -0.09%; `Cc1c(CC(=O)N2CCN(C(=O)C3COc4ccccc4O3)CC2)c(=O)oc2c(O)c(O)ccc12` (stereo not given): 86.6% (active).
The result for `COc1ccc(CN2CC(C(=O)NCCN3CCN(c4ccccc4F)CC3)CC2=O)cc1` (stereo not given) reads 0.792%; that for `Cc1ccc2ncc(C(=O)Nc3ccc(OC(F)(F)F)cc3)c(=O)n2c1`, -0.574%.
The result for `Fc1ccc(-c2nc(Nc3cccc(Cl)c3)nc3c2COc2ccccc2-3)cc1` reads -1.77%.
Consider `COc1ccc(OCCCn2cccc2/C=C2/C(=N)N3OC(C)=CC3=NC2=O)cc1`, for which the activation is -1.02%.
Next, `Cc1ccc(C)c(CN2C(=O)c3ccccc3S(=O)c3ccc(C(=O)N4CCOCC4)cc32)c1` (stereo not given): 0.908%.
Next, `Cc1cc(C)n2nc(C(=O)Oc3ccc4c(c3)OCO4)nc2n1`: -0.808%; `O=C(CNCc1cccs1)Nc1cc(S(=O)(=O)N2CCCC2)ccc1Cl`: 57.6% (active).
The result for `CC1CCN(c2c(NCc3ccc(C(=O)NCc4ccccc4)cc3)c(=O)c2=O)CC1` reads -1.43%; that for `CCN(CCCNC(=O)CSc1cc(=O)n(C)c2cc(Cl)ccc12)c1cccc(C)c1`, 0.221%; that for `CC(C)S(=O)(=O)c1oc(-c2ccc(F)cc2)nc1S(=O)(=O)c1ccc(F)cc1`, 6.9%.
Consider `CC(=O)Nc1ccc(OCC(O)CN2CCN(c3ccccc3Cl)CC2)cc1` (stereo not given), for which the activation is 71.6% (active).
Next, `COc1ccc(OC)c(C(=O)c2ccc(C(=O)N3CCN(Cc4csc(C)n4)CC3)cc2)c1`: 37.6% (active); `Cc1nc2c(c(=O)n1Cc1ccco1)c1nc3ccccc3nc1n2Cc1ccccc1`: -0.619%; `CCN(CC)CCC(c1ccc2c(c1)OCO2)c1c(OC)cc(OC)c2c(-c3ccccc3)cc(=O)oc12` (stereo not given): -1.38%.
The result for `O=C(c1ccc2c(c1)N(Cc1ccccc1)C(=O)c1ccccc1S2(=O)=O)N1CCCC1` reads 1.63%; that for `O=C(O)/C=C/c1ccc(S(=O)(=O)N2CCCCCC2)cc1`, 19.8%; that for `CCOc1cc2[nH]c(=S)n(CCCN3CCCC3=O)c(=O)c2cc1OCC`, -1.56%.
Next, `O=C(NCc1ccccc1Cl)c1ccc2c(=O)n(CC3CCCO3)c(=S)[nH]c2c1` (stereo not given): -2.85%; `c1ccc2cc3[nH]c(CN4CCCCC4)nc3cc2c1`: 39.6% (active); `Cn1c(=O)cc(OCC(=O)N2CCN(c3ccccc3)CC2)c2ccccc21`: 0.681%.
Consider `Cc1nc2nc(SCC(=O)NC3CCC(C)CC3)nn2c(C)c1Cc1ccccc1Cl` (stereo not given), for which the activation is -0.0264%.
Next, `COc1ccc(S(=O)(=O)NCC(c2ccc(N(C)C)cc2)N2CCCC2)cc1` (stereo not given): -2.12%.
Next, `Cc1ccc(OCCn2c(CNc3ccccc3C)nc3ccccc32)cc1`: 0.246%; `COc1ccccc1-c1noc(-c2ccc(NCc3ccccc3)c([N+](=O)[O-])c2)n1`: -0.924%; `CCCN(CCC)c1nc2c(C)cccn2c(=O)c1/C=C1/SC(=S)N(Cc2ccco2)C1=O`: 9.37%.
The result for `O=C(CN1CCN(c2ccccc2)CC1)Nc1ccc(F)cc1` reads 19.7%; that for `Cc1cc(C)cc(NC(=O)Cn2c(=O)c3ccccc3n3nncc23)c1`, 0.456%; that for `Cc1ccc(Nc2ccc3cc(S(=O)(=O)N4CCCCC4)ccc3n2)cc1F`, 0.936%.
Regarding `CS(=O)(=O)N1CCC(C(=O)N2CCN(c3ccccc3)CC2)CC1`, the activation was 6.31%.
The result for `COc1cc(OC)c(NC(=O)Cc2ccc(-n3c(C)nc4cccnc43)cc2)cc1Cl` reads -0.621%.
